Test results published in ChEMBL document CHEMBL1157539, “Thousands of chemical starting points for antimalarial lead identification” (Nature, 2010).
Several values for one entry are separate records, joined by “and”; a condition that tells them apart may be missing. Identical values can stand only once. The full ranking holds about 13,000 compounds; the median of “IFI” is about 4, and the highest 2% start at about 17. Only a selection was taken, and the highest values are over-represented in it overall.

Assay: GSK_TCMDC: Inhibition Frequency Index (IFI). The number of non-kinase HTS assays where a compound showed > 50 % inhibition, expressed as a percentage of the number of such assays in which the compound was tested
Format: functional

Compound | IFI
O=[N+]([O-])c1ccc2nc(Nc3ccc(Cl)c(Cl)c3)c(Nc3ccc(Cl)c(Cl)c3)nc2c1 | 2.86%
CCOC(=O)c1ccc(NC(=O)Nc2ccc(-c3cccc(-c4nc5cccc(C)c5[nH]4)c3)cc2)cc1 | 7%
Cc1cccc(-c2nn(-c3ccccc3)c3[nH]c(=O)c(CN4CCSCC4)cc23)c1 | 1.82%
CCn1c(-c2nonc2N)nc2c(-c3cccc(NC(=O)Nc4ccccc4Cl)c3)ncc(OCCCN)c21 | 18.2%
NC(=O)c1cccc(C(=O)Nc2cccc(-c3ccc(-c4nc5cc(C(F)(F)F)ccc5[nH]4)cc3)c2)c1 | 6.67%
CCCN(Cc1ccc(C)cc1)Cc1cc(=O)c2cc(Cl)ccc2[nH]1 | 9.09%
O=C1Nc2cccc3c2C1(CCCCN1CCC(c2c(-c4ccc(F)cc4)[nH]c4ccccc24)CC1)CCC3 (centres undefined) | 7.91%
Cc1cccc2nc(-c3ccc(-c4ccc(CNCc5ccccc5)cc4)s3)[nH]c12 | 9.62%
CN(C)/C(=N/C(=N)NCc1ccc(Cl)c(Cl)c1)NCCCCCCN/C(=N\C(=N)NCc1ccc(Cl)c(Cl)c1)N(C)C | 11.8%
Oc1ccc(CCNc2nc(NCCCOc3ccccc3-c3ccc(C(F)(F)F)cc3)nc(N3CCNCC3)n2)cc1 | 17.2%
CC(C)C[C@H](Nc1ccnc(NCC2CCCCC2)n1)C(=O)NCCOc1ccccc1 | 13%
C[C@@H]1CC[C@H](NC(=O)[C@H](CC2CCCC2)NC(=O)N2CCNCC2)C(=O)CN1S(=O)(=O)c1ccccn1 | 5.93%
N#Cc1cc(C(=O)c2cc(Cl)ccc2O)cn(-c2cc(Cl)cc(Cl)c2)c1=O | 17.4%
Cc1cc(=O)c(-c2ccc(Oc3cccc(OC(F)(F)F)c3)cc2)c(C)[nH]1 | 3.76%
O=C(Nc1ccc(Cl)c(C(F)(F)F)c1)Nc1ccc(Cl)c(C(F)(F)F)c1 | 12.7%
CS(=O)(=O)CCNCc1nc(-c2ccc3c(Nc4ccc(F)c(O)c4)ccnc3c2)cs1 | 3.73%
CN1CCC(C(=O)Nc2cccc(-c3cccc(-c4nc5cc(F)ccc5[nH]4)c3)c2)CC1 | 4.24%
Cc1ccc(NC(=O)c2cnc(N3CCN(c4ccncc4)CC3)c(Cl)c2)cc1 | 11.9%
COc1ccc2nccc(N3CCN(CCNCc4ccc5c(n4)NC(=O)CO5)CC3)c2c1 | 3.73%
CO/C(=C\C=C\c1cc2cc(Cl)c(Cl)cc2[nH]1)C(=O)NCCCCN1CCN(c2ccccc2OC)CC1 | 19.1%
O=c1c(Br)ccccc1Br | 11.6%
COc1ccc(N2CCN(CCCCNC(=O)c3ccc(NC(=O)c4cc(C(F)(F)F)cc(C(F)(F)F)c4)cc3)CC2)cc1OC | 3.51%
COc1ccc2ncc(F)c(CCN3CC(O)C(CNCc4ccccc4)C3)c2n1 (centres undefined) | 2.94%

Compound | IFI
CCn1c(-c2nonc2N)nc2c(-c3cccc(NC(=O)Nc4cccc(Cl)c4)c3)ncc(OCCCN)c21 | 17.6%
O=C(Nc1ccc(Br)cc1)c1cc(Br)ccc1NS(=O)(=O)c1ccc(C(F)(F)F)cc1 | 25%
O=C(Nc1ccc(Cl)cc1)Nc1ccc2nonc2c1 | 12.8%
CCN(CC)/C(=N/C(=N)NCc1ccc(Cl)cc1)NCCCCCCN/C(=N\C(=N)NCc1ccc(Cl)cc1)N(CC)CC | 15.1%
N=C(/N=C(/NCCCCCCN/C(=N/C(=N)NCc1ccc(Cl)c(Cl)c1)N1CCCCC1)N1CCCCC1)NCc1ccc(Cl)c(Cl)c1 | 18.8%
Oc1ccc(CCNCCCCCCNCCc2ccc(Br)cc2)cc1O | 5.15%
Cc1ccoc1C(=O)Nc1cccc(-c2cccc(-c3nc4cc(C(F)(F)F)ccc4[nH]3)c2)c1 | 6.48%
O=[N+]([O-])c1ccc(CNCCCCCCNCc2ccc([N+](=O)[O-])c3ccccc23)c2ccccc12 | 10.3%
CCCCCOc1ccc(C(=NC)N(CCCCC)CCCCC)c2ccccc12 | 25.2%
Cc1cc(N[C@@H](Cc2ccccc2)C(=O)NCCOc2ccccc2)nc(NCCOc2ccccc2)n1 | 24.4%
Cn1c(N=C2NC3(c4ccccn4)NC(=Nc4nc5ccccc5n4C)NC3(c3ccccn3)N2)nc2ccccc21 (centres undefined) | 3.6%
COc1ccc(NS(=O)(=O)c2ccc(C(=O)Nc3ccc(OC(F)(F)F)cc3)cc2)cc1N1CCN(CC2CC2)CC1 | 8.49%
N#CCOc1c(C2CCN(CCCCNC(=O)c3ccc(-c4ccc(C(F)(F)F)cc4)cc3)CC2)ccc2c1CCCC2 | 7.08%
CCNc1cc(C)nc(Nc2ccc(NS(=O)(=O)c3ccccc3)cc2)n1 | 20.4%
Cc1ccc(CNC(=O)[C@H](CCCN)Nc2cc(C)nc(NCC3CCCCC3)n2)cc1 | 4.88%
Fc1ccc2[nH]cc(CCNCc3ccc(-c4cccc(-c5nc6ccccc6[nH]5)c4)cc3)c2c1 | 17.8%
O=c1cc(NCCCNCc2cn(S(=O)(=O)c3ccccc3)c3ccccc23)[nH]c2ccccc12 | 5.88%
CC1(C)N=C(N)N=C(N)C1c1ccc(Cl)c(Cl)c1 (centres undefined) | 1.43%
COc1ccc2ccccc2c1CCCCN1CCN(CC(c2ccc(F)cc2)N2CCC2)CC1 (centres undefined) | 18.4%
Cc1cc(N)c2cc(NC(=O)c3cc4ccccc4s3)ccc2n1 | 6.12%
CCn1c(-c2nonc2N)nc2c(-c3cccc(NC(=O)NC45CC6CC(CC(C6)C4)C5)c3)ncc(OCCCN)c21 | 16.7%
Cc1cc(OCC2CCN(c3ncc(C(=O)NC4CC4)cc3Cl)CC2)ccc1F | 9.8%
Cc1ccc(C)c(NC(=O)CC2C(=O)N(c3ccccc3)C(=S)N2Cc2ccco2)c1 (centres undefined) | 0.76%

Compound | IFI
CCN(CC)CCCC(C)N/C(=N\c1ccccc1Br)Nc1ccc(C#N)cc1O (centres undefined) | 0%
CCCCCCCn1c(=N)n(CC(O)c2ccc(Cl)c(Cl)c2)c2ccccc21 (centres undefined) | 17.6%
CN(C)c1c(CNCCCCCCNCc2ccc3ccccc3c2N(C)C)ccc2ccccc12 | 15.7%
CCn1c(-c2nonc2N)nc2c(-c3cccc(NC(=O)Nc4ccc(C#N)cc4)c3)ncc(OCCCN)c21 | 15.7%
CC(C)c1ccc(CN2CCC(CNC(=O)c3cc(-c4cccc(F)c4)cs3)C2)cc1 (centres undefined) | 14.3%
CCCCc1ccc(S(=O)(=O)Nc2ccc3c(c2)CCN(Cc2c[nH]c4cnccc24)CC3)cc1 | 19.4%
O=C(Nc1ccc2c(c1)CCNCC2)c1ccc(-c2ccc(Cl)cc2)cc1 | 9.66%
COc1ccc2[nH]ccc(=NN=Cc3ccc(F)cc3)c2c1 | 2.22%
CCCCOc1cc(CNCCCCCCNCc2cc(OCCCC)cc3ccccc23)c2ccccc2c1 | 12.5%
N=C(NCC1CC1c1ccccc1)c1cccc(C(=N)NCC2CC2c2ccccc2)n1 (centres undefined) | 5.65%
OC(CNc1ccnc(Nc2cccc(Cl)c2)n1)c1cccc(C(F)(F)F)c1 (centres undefined) | 13.3%
O=C(CCc1c[nH]cn1)Nc1ccc(-c2ccc(-c3nc4cc(F)ccc4[nH]3)cc2)cc1 | 6.48%
CS(=O)(=O)NCCCNCc1ccc(-c2ccc(-c3nc4cc(C(F)(F)F)ccc4[nH]3)cc2)cc1 | 5.94%
NC(=O)c1cccc(C(=O)Nc2ccc(-c3cccc(-c4nc5cc(F)ccc5[nH]4)c3)cc2)c1 | 1.74%
C=CCOC(=O)N1CCC(CNCc2ccc(-c3cccc(-c4nc5cc(F)ccc5[nH]4)c3)cc2)C1 (centres undefined) | 2.91%
CCNC(C)(C)CN(Cc1ccc(-c2ccc(C(F)(F)F)cc2)cc1)C(=O)Cn1c(CCc2cccc(F)c2F)nc(=O)c2ccccc21 | 6.94%
O=S(=O)(NCCN1CCCC1)c1ccc(-c2cccc(CNCCc3cccs3)c2)cc1 | 9.52%
O=S(=O)(NCCN1CCCC1)c1ccc(-c2cccc(CNCc3ccsc3)c2)s1 | 6.9%
CCOc1ccc2c(=NN=Cc3ccccc3OC)cc(C)[nH]c2c1 | 3.62%
CCCCNc1c(C(=O)OCC)c(C)nc2c1[nH]c1ccccc12 | 2.17%
O=C(Nc1ccc(Cl)cc1C(=O)Nc1cccc(F)c1)c1ccc([N+](=O)[O-])cc1 | 1.43%
CCOC(=O)c1cc(C(=O)NCCCCN2CCC(c3cn(C)c4ccccc34)CC2)ccc1-c1ccc(C(F)(F)F)cc1 | 5.31%
CCn1c(-c2nonc2N)nc2c(-c3cccc(NC(=O)Nc4cccc(OC)c4)c3)ncc(OCCCN)c21 | 15.6%

Compound | IFI
C=C(C)Cn1cc(C2CCN(CCN3CCC(CNC(=O)c4ccc(-c5ccc(C#N)cc5)cc4)CC3)CC2)c2ccccc21 | 10.9%
COc1ccccc1CCN(C)CCN1CCC(NC(=O)c2ccc(-c3ccc(C(F)(F)F)cc3)cc2)CC1 | 6.19%
COc1ccc(CNC(=O)c2cnc3c(O)cccc3c2Nc2cccc(NC(=O)c3ccc(F)cc3)c2)cc1 | 6.98%
Nc1ncc(-c2ccc(NC(=O)Nc3cc(C(F)(F)F)ccc3F)cc2)c(N)n1 | 0%
Cc1cc(=O)c(-c2ccc(Oc3cccc(C(F)(F)F)c3)cc2)c(C)[nH]1 | 2.56% and 2.24%
CCn1c(-c2nonc2N)nc2c(-c3cccc(Cl)c3)ncc(OCCCNCCc3c[nH]cn3)c21 | 7.69%
COc1cccc(Nc2nccc(-c3c(-c4cccc(NC(=O)c5c(F)cccc5F)c4)nn4ccccc34)n2)c1 | 4.39%
N=C(NCCCCCCCCNC(=N)Nc1ccc(Cl)cc1)Nc1ccc(Cl)cc1 | 3.65%
CC(C)Oc1cc(-c2ccc(S(C)(=O)=O)cc2)nc(N(Cc2cccc(F)c2F)Cc2cccc(F)c2F)n1 | 0%
CC(C)Cc1cn(-c2nc(C(=N)N)cs2)c2cc(Cl)ccc12 | 23.9%
CN1CCC(NCc2ccc(-c3cccc(-c4nc5ccccc5[nH]4)c3)cc2)CC1 | 4.76%
CC(C)NCc1ccc(OCc2cccc(COc3ccc(CNC(C)C)cc3I)c2)c(I)c1 | 17.6%
C#Cc1cccc(NC(=O)[C@H](CC2CCCCC2)Nc2ccc(C#N)c3ccccc23)c1 | 3.77%
O=C(Nc1cccc(C(F)(F)F)c1)c1cccc2nc(C(F)(F)F)[nH]c12 | 16.4%
O=C(Nc1ccc(Cl)c(Cl)c1)Nc1cc(C(F)(F)F)ccc1Cl | 5.71%
CCN(CC)/C(=N/C(=N)NCc1cccc(Cl)c1)NCCCCCCN/C(=N\C(=N)NCc1cccc(Cl)c1)N(CC)CC | 13.8%
O=C(NC1CCN(Cc2ccc(F)cc2)CC1)c1ccc(-c2cccc(C(F)(F)F)c2)s1 | 24.6%
CCCCOc1ccc(CNCCCCCCNCc2ccc(OCCCC)c3ccccc23)c2ccccc12 | 17.8%
COc1ccccc1C1CCN(C2CCC(NC(=O)c3cc4cc(C(C)C)ccc4[nH]3)CC2)CC1 (centres undefined) | 18%
c1ccc2c(CNCCCN3CCN(CCCNCc4c5ccccc5cc5ccccc45)CC3)c3ccccc3cc2c1 | 15.3%
